Bioassay records deposited in PubChem BioAssay by Broad Institute.
The sample as a whole holds a higher share of hits than the screen did.
Tg IFNy HTS: blocks Toxoplasma gondii growth in the presence of IFN-gamma; activity change, negative = inhibition, % (no concentration beside the values); Toxoplasma gondii growth in IFN-gamma-treated host cells; active compounds read low; hit rate 3.8% among 69,000; in the data active = activity change below about -70%, passing the limit was not always enough;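 note: host cells are HeLa cells infected with Toxoplasma gondii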
Active calls of the source: *; i = inactive.

SMILES	Tg IFNy HTS
CCCc1nnc(NC(=O)C2CC(=O)N(CCc3c[nH]c4ccc(Cl)cc34)C2)s1 (configuration not stated)	-91.5*
Cc1c[nH]c(CN2CCCC(CCc3ccccc3F)C2)c(C)c1=O (configuration not stated)	-89.2*
CCOc1ccc(CC(=O)NCCc2sc(-c3cccc(F)c3)nc2C)cc1	-44.2
CC(=O)N1CCCn2nc(C(=O)NCCNc3ncccc3C)cc2C1	5.7
COc1ccccc1-n1cc(-c2ccnc(NCCc3cnccn3)n2)cn1	-27.6
O=C(c1ccccc1C1CCNC1)N1CCN(c2ccc(F)cc2)CC1 (configuration not stated)	-19.6
C[C@@H]1CN([C@H](C)CO)S(=O)(=O)c2ccc(C#Cc3ccccc3F)cc2O[C@@H]1CN(C)C(=O)Cc1cccnc1	-99.0*
Cc1oc(-c2ccccc2)nc1Cn1nnc(-c2nc(-c3ccc(OC(C)C)cc3)no2)c1C	-79.9*
Cn1cc(C(=O)NCc2csc(N3CCCC3)n2)ccc1=O	38.1
Cc1nc(-c2ccccc2)sc1CCNC(=O)C(=O)Nc1ccccc1[N+](=O)[O-]	i
COC(=O)c1sccc1S(=O)(=O)Nc1ccc(Nc2ccccc2)cc1OC	-1.3
CCOC(=O)c1c(C)nc2ccccc2c1C(=O)O	9.0
O=C(CCC1N=C2c3ccccc3N=C(SCc3ccccc3F)N2C1=O)NCc1cccs1 (configuration not stated)	6.9
Cc1ncc(Cc2ccccc2)c(C2CCN(C(=O)/C=C/c3cccs3)CC2)n1	2.0
COc1cc(OC)c(NC(=O)Nc2ccc(-c3nc(-c4ccc(C)cc4)co3)cc2)cc1Cl	-77.1*
CCC1=NC2(CCC(C(=O)Nc3cccnc3)CC2)C(=O)N1CCOC (configuration not stated)	-0.6
CCOc1ccc(-c2nc(CSc3nc4c(=O)[nH]cnc4n3-c3ccccc3)c(C)o2)cc1OC	-21.9
Cc1cc(C#N)cc(C)c1Oc1nc(Nc2ccc(C#N)cc2)nc(N)c1Br	-85.6*
Cn1c(=O)c2c(nc(SCCN3CCCCC3)n2C)n(C)c1=O	-5.3
CC(=O)NCCc1csc(-c2ccc(F)cc2)n1	38.9
O=C(CN1C(=O)CCc2cc(S(=O)(=O)N3CCCC3)ccc21)Nc1ccc(Cl)cc1	46.2
Cc1cc(C)n2nc(C)c(C(=O)N3CCCC4(CC3)CNC(=O)O4)c2n1 (configuration not stated)	-2.0
Cc1cc(F)ccc1NC(=O)Cn1ncc2c(N3CCN(c4ccccc4)CC3)ncnc21	13.0
COc1ccc(S(=O)(=O)Nc2ccc3c(c2)C(=O)N([C@H](C)CO)C[C@H](C)[C@@H](CN(C)Cc2ccc(C(F)(F)F)cc2)OCCCC[C@H](C)O3)cc1	6.1
C[C@@H]1CN(c2c(F)c(F)c3c(=O)c(C(=O)O)cn(C4CC4)c3c2F)C[C@H](C)N1	3.0
SMILES	Tg IFNy HTS
CC(=O)c1ccc(-c2ccc(N)c(C(=O)c3ccccc3)c2)cc1	-85.4*
C=CCN1C(=O)CCC12CCCN(C(=O)c1ccc[nH]1)CC2 (configuration not stated)	-56.7
Cc1nnc2sc(-c3cccc(NC(=O)c4ccco4)c3)nn12	10.2
O=C(Nc1ccccc1)OCC(CN1CCCCC1)OC(=O)Nc1ccccc1 (configuration not stated)	-4.3
Cc1ccc(CN(Cc2ccc3c(c2)OCO3)Cc2cnc(C)[nH]2)cc1	-28.1
CCOc1ccccc1NC(=O)c1cnccn1	-45.6
CNS(=O)(=O)c1ccc(CN2CCN(Cc3cccc(F)c3)CC2)cc1	-3.1
CCN1C(=O)N(CC(N)=O)C(=O)C12CCN(Cc1cccc(-c3ccccc3C)c1)CC2	-15.9
CCOc1ncccc1C(=O)N(Cc1nccn1C)C1CC1	55.5
C=CCOc1ccc(Cl)cc1CN1CCOC(CN)C1 (configuration not stated)	-5.8
COc1ccc(C2c3[nH]c4ccccc4c3CCN2C(=O)c2cccc(OC)c2)cc1 (configuration not stated)	-98.7*
O=C(Nc1cccc(-n2cccn2)c1)C1CN(C2CCCCC2)C1	-2.2
CCCc1ncc(-c2ccncc2C)c(C2CCCN2C(=O)c2sc(NC)nc2C)n1 (configuration not stated)	-12.6
CCc1nc([C@H]2CN(C)C[C@@H]2C(=O)N2Cc3nc(C)n(C)c(=O)c3C2)c(C)[nH]1	-50.1
O=C(c1cc2cccnc2n(Cc2ccc(Cl)cc2)c1=O)N1CCN(c2ccccc2)CC1	-3.9
COc1ccc(-c2nc(Cn3ccn4nc(-c5ccccc5)cc4c3=O)c(C)o2)cc1	-28.5
COc1ccc(S(=O)(=O)Nc2ccc3c(c2)C(=O)N([C@H](C)CO)C[C@@H](C)[C@H](CN(C)Cc2ccc(C(F)(F)F)cc2)OCCCC[C@@H](C)O3)cc1	-119.0*
Cc1oc(-c2ccccc2Cl)nc1Cn1cnc2onc(C)c2c1=O	42.9
O=C(CSc1nc2ccccc2n1Cc1ccccc1)Nc1ccccn1	-6.4
CCc1ccc(Nc2nc(C(=O)NCc3ccc(C)cc3)nc3ccccc23)cc1	-12.1
CCc1nc(C)sc1CNC(=O)CSCc1ccccc1Cl	257.7
Cc1ccc(CNC(=O)c2nc(Nc3cccc(C)c3)c3ccccc3n2)cc1	-79.3*
CC(C)(C)C(=O)Nc1ccc(-c2nc3ccccc3[nH]2)cc1	124.0
O=C(Cn1ncc2c(N3CCCC3)ncnc21)Nc1ccc(F)cc1F	54.8
